The full data set covers some 21,000 targets. This sample favours those with the largest changes.
Compound: CC1Cc2ccccc2N1C(=O)C1CCCN(C1)C(=O)CCl (mixture of isomers) [TRIM25 ligand 11 (diastereomer mixture)]
Assay: probe-labelled cysteine peptide fold change vs DMSO (competition) (log2 fold change); higher = less target engagement (more negative = stronger competition)
Conditions: THP-1, incubation time: 4 h
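Also: competitive chemoproteomic profiling in live THP-1 cells with an iodoacetamide desthiobiotin (IA-DTB) probe, comparing probe-labelled peptide intensities in compound-treated cells against DMSO-treated controls.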

| Target | probe-labelled cysteine peptide fold change (10 µM) | probe-labelled cysteine peptide fold change (50 µM) |
| --- | --- | --- |
| MRE11_P49959_249_HGSTNFIPEQFLDDFIDLVIWGHEHECK (UniProt P49959) | -0.0677 | -0.0212 |
| NAPA_P54920_84_HDAATCFVDAGNAFK (UniProt P54920) | 0.0886 | 0.00981 |
| MKNK2_Q9HBH9_136_EVEMLYQCQGHR (UniProt Q9HBH9) | 0.495 | 0.556 |
| MFSD2A_Q8NA29_44_KQQLSVCNK (UniProt Q8NA29) | -0.207 | -0.294 |
| MOB4_Q9Y3A3_134_HTLDGAACLLNSNK (UniProt Q9Y3A3) | -0.19 | -0.629 |
| MTF2_Q9Y483_133_CGQGYHQLCHTPHIDSSVIDSDEK (UniProt Q9Y483) | 0.12 | 0.228 |
| MACF1_Q9UPN3_5309_DCDVQGLEHDMEEINAR (UniProt Q9UPN3) | 0.136 | -0.0387 |
| MELTF_P08582_603_SEDYELLCPNGAR (UniProt P08582) | 0.0149 | 0.0229 |
| LTA4H_P09960_26_CSVDFTR (UniProt P09960) | -0.0535 | -0.00265 |
| MAN2C1_Q9NTJ4_871_WMDLSEHGFGLALLNDCK (UniProt Q9NTJ4) | 0.38 | 0.327 |
| NANS_Q9NR45_19_WVGGQHPCFIIAEIGQNHQGDLDVAK (UniProt Q9NR45) | 0.0689 | 0.0782 |
| NCAPH_Q15003_114_FTNTQITEHYSTCIK (UniProt Q15003) | 0.199 | -0.135 |
| MOV10_Q9HCE1_172_NGGTQSVTLTHLFPLCR (UniProt Q9HCE1) | 0.234 | 0.148 |
| MCU_Q8NE86_97_CQFTLKPISDSVGVFLR (UniProt Q8NE86) | -0.212 | -0.196 |
| MTMR3_Q13615_188_LCGSYPQELIVPAWITDK (UniProt Q13615) | 0.105 | 0.265 |
| MAD1L1_Q9Y6D9_662_LTSLYAEHPGDCLIFK (UniProt Q9Y6D9) | 0.00589 | -0.0309 |
| MDN1_Q9NU22_1400_TTICQVFAALANQK (UniProt Q9NU22) | 0.156 | 0.0599 |
| MAP4K1_Q92918_334+335_SSSLGIPDADCCR (UniProt Q92918) | -0.0222 | -0.126 |
| MYO18A_Q92614_1046_LHFVHCFLPVAEGWAGEPR (UniProt Q92614) | 0.231 | 0.422 |
| MLST8_Q9BVC4_107_WMYTGGEDCTAR (UniProt Q9BVC4) | 0.0109 | -0.0842 |
| MTPAP_Q9NVV4_324_FSHQASGFQCDLTTNNR (UniProt Q9NVV4) | 0.592 | 0.896 |

| Target | probe-labelled cysteine peptide fold change (10 µM) | probe-labelled cysteine peptide fold change (50 µM) |
| --- | --- | --- |
| MDN1_Q9NU22_1394_ALEFGEPVLLVGDTGCGK (UniProt Q9NU22) | -0.0161 | 0.145 |
| MED14_O60244_635_AGEMCAFNK (UniProt O60244) | -0.0268 | -0.0566 |
| MBIP_Q9NS73_243_DCGNQAVEER (UniProt Q9NS73) | -0.0155 | -0.0072 |
| MATR3_P43243_296_GYPHLCSICDLPVHSNK (UniProt P43243) | -0.0503 | 0.00253 |
| NAA10_P41227_17+21_NARPEDLMNMQHCNLLCLPENYQMK (UniProt P41227) | -0.0777 | -0.156 |
| MTREX_P42285_983_LEIDEETYLSSFKPHLMDVVYTWATGATFAHICK (UniProt P42285) | 0.115 | -0.0469 |
| MICAL2_O94851_1059_PHFIHCK (UniProt O94851) | 0.00568 | 0.0284 |
| NCAPG_Q9BPX3_177_DDECPVVNAYATLIENDSNPEVR (UniProt Q9BPX3) | -0.316 | -0.473 |
| MED14_O60244_1433_QGECTIFAAVR (UniProt O60244) | 0.177 | 0.249 |
| METTL5_Q9NRN9_107+110_NAEEFELTNIDMVQCDVCLLSNR (UniProt Q9NRN9) | -0.067 | -0.00432 |
| MCM6_Q14566_351_NLYHNLCTSLFPTIHGNDEVK (UniProt Q14566) | 0.107 | 0.0102 |
| MRPL45_Q9BRJ2_151_DIFIEAHLCLNNSDHDR (UniProt Q9BRJ2) | -0.648 | -0.159 |
| MDN1_Q9NU22_882_LFACMNPATDVGKR (UniProt Q9NU22) | -0.0968 | -0.078 |
| NAPA_P54920_103_KADPQEAINCLMR (UniProt P54920) | 0.0661 | 0.0556 |
| NCAPD3_P42695_143_CIQTLK (UniProt P42695) | 0.0922 | 0.12 |
| MATR3_P43243_230_CRDDSFFGETSHNYHK (UniProt P43243) | 0.0188 | -0.0509 |
| MSH6_P52701_1158+1165_QAGLLAVMAQMGCYVPAEVCR (UniProt P52701) | -0.115 | -0.66 |
| MTMR1_Q13613_438_TSVVVHCSDGWDR (UniProt Q13613) | 0.559 | -0.0364 |
| MFN1_Q8IWA4_513_LCSDFQEDIVFR (UniProt Q8IWA4) | 0.257 | 0.355 |
| MRPS34_P82930_93_SWLWQHDEPCYWR (UniProt P82930) | 0.0173 | 0.142 |
| MORC3_Q14149_744_ETCHQSTETDAVFLLESINGK (UniProt Q14149) | 0.143 | -0.605 |

| Target | probe-labelled cysteine peptide fold change (10 µM) | probe-labelled cysteine peptide fold change (50 µM) |
| --- | --- | --- |
| MYO9B_Q13459_152_QQADFDDLCNLPELTEGNLLK (UniProt Q13459) | -0.135 | -0.0276 |
| MAT1A_Q00266_34_ICDQISDAVLDAHLK (UniProt Q00266) | 0.555 | 0.255 |
| MTMR3_Q13615_81_ESLVNVPLQLIESVECR (UniProt Q13615) | 0.553 | -0.00809 |
| MRC2_Q9UBG0_201_YDNQWFHGCTSTGR (UniProt Q9UBG0) | -0.768 | -1.05 |
| MCM5_P33992_221_CVDFQTLK (UniProt P33992) | -0.0141 | 0.0951 |
| MAPRE2_Q15555_279_EIELLCQEHGQENDDLVQR (UniProt Q15555) | -0.0442 | -0.23 |
| MACF1_Q9UPN3_3619_QQNTCHQQLEDLCSWVGQAER (UniProt Q9UPN3) | -0.474 | 0.118 |
| NAE1_Q13564_384_LLCSNSAFLR (UniProt Q13564) | -0.025 | -0.00331 |
| MED7_O43513_223_DAALCVLIDEMNERP (UniProt O43513) | 0.0565 | -0.131 |
| MYCBP2_O75592_3786_NITINCVK (UniProt O75592) | -0.237 | 0.117 |
| MORC3_Q14149_717_QCHMFTDQIK (UniProt Q14149) | -0.0943 | 0.000884 |
| MYO1G_B0I1T2_618_LDENHCR (UniProt B0I1T2) | 0.054 | 0.247 |
| LYAR_Q9NX58_6+9_VFFTCNACGESVKK (UniProt Q9NX58) | -0.135 | -0.2 |
| MYO9B_Q13459_1169_HIQSCK (UniProt Q13459) | -0.0237 | -0.105 |
| NAXD_Q8IW45_261_GERDILSNGQQVLVCSQEGSSR (UniProt Q8IW45) | 0.0581 | 0.131 |
| MIS12_Q9H081_133_YKTELCTK (UniProt Q9H081) | -0.0461 | 0.0357 |
| METAP1_P53582_255_KLVQTTYECLMQAIDAVKPGVR (UniProt P53582) | -0.564 | -0.516 |
| MDH2_P40926_93_GCDVVVIPAGVPR (UniProt P40926) | -0.0615 | 0.0728 |
| MRPS24_Q96EL2_103_FMWGTFPGCLADQLVLK (UniProt Q96EL2) | 0.183 | 0.203 |
| MECP2_P51608_429_GGSLESDGCPKEPAK (UniProt P51608) | -0.274 | -0.613 |
| MGMT_P16455_145_GNPVPILIPCHR (UniProt P16455) | -0.499 | -1.05 |

| Target | probe-labelled cysteine peptide fold change (10 µM) | probe-labelled cysteine peptide fold change (50 µM) |
| --- | --- | --- |
| MAVS_Q7Z434_33_NFSNFCNVDVVEILPYLPCLTAR (UniProt Q7Z434) | 0.142 | 0.343 |
| METTL13_Q8N6R0_226_FRPVPGSALQIFELCAQEQR (UniProt Q8N6R0) | 0.025 | -0.292 |
| NACC1_Q96RE7_178_VKTEQQESDSVQCMPVAK (UniProt Q96RE7) | -0.28 | -0.426 |
| MOGS_Q13724_137_HTCEQGDGVGPYGWEFHDGLSFGR (UniProt Q13724) | -0.0183 | -0.127 |
| MICALL1_Q8N3F8_194_CSSTLLPGAYENGPEEGTFVCAEHCAR (UniProt Q8N3F8) | 0.154 | -0.0569 |
| MCL1_Q07820_286_TINQESCIEPLAESITDVLVR (UniProt Q07820) | -0.36 | -0.583 |
| MAP4_P27816_635_CSLPAEEDSVLEK (UniProt P27816) | -0.069 | -0.135 |
| LUC7L3_O95232_58_SDLGPCEK (UniProt O95232) | -0.0397 | -0.155 |
| MSTO1_Q9BUK6_232_LHFYVEECDYLQGFQILCDLHDGFSGVGAK (UniProt Q9BUK6) | 0.183 | -0.0331 |
| MDN1_Q9NU22_4604_HLFFSQSCSLLVR (UniProt Q9NU22) | 0.142 | 0.423 |
| MOCS3_O95396_193_YLVNDACVLAGRPLVSASALR (UniProt O95396) | -0.0913 | -0.0185 |
| MPG_P29372_56_AGQPHSSSDAAQAPAEQPHSSSDAAQAPCPR (UniProt P29372) | 0.193 | -0.822 |
| MATR3_P43243_821_NTHCSSLPHYQK (UniProt P43243) | 0.121 | -0.196 |
| MKI67_P46013_773_EQPQLTSTCHIAISNSENLLGK (UniProt P46013) | 0.234 | -0.0412 |
| MYADM_Q96S97_279_SRDVSCSR (UniProt Q96S97) | 1.04 | 1.29 |
| NAPA_P54920_212+215_AALCHFCIDMLNAK (UniProt P54920) | -0.0124 | 0.149 |
| NBAS_A2RRP1_1634_QLHCYNER (UniProt A2RRP1) | 0.000992 | -0.0554 |
| MED15_Q96RN5_618_QQYLCQPLLDAVLANIR (UniProt Q96RN5) | -0.00606 | 0.36 |
| METAP2_P50579_263_IIDCAFTVTFNPK (UniProt P50579) | 0.0495 | 0.114 |
| MTA2_O94776_106_CSVTLLNETDILSQYLEK (UniProt O94776) | 0.0256 | 0.178 |
| MED13L_Q71F56_1457_LGQHKPICK (UniProt Q71F56) | -0.182 | -0.263 |

From the supplement of paper PMC12067093, “Discovery and optimisation of a covalent ligand for TRIM25 and its application to targeted protein ubiquitination” (Chemical Science, 2025)
